For seven compounds, Potency and outcome results are on record in PubChem BioAssay (NCATS).

SMILES strings stand for the structures. A number with no mark means an inactive call. Records with an inconclusive call do not appear. Active and inactive are the calls of the source. Calls follow the shape of the dose curve; as a rule, active = well fitted curve in the direction sought with a large enough effect; inconclusive = small, poorly fitted or top-dose-only effect, or another doubt; inactive = no such curve, though single readings can be large; an effect the other way counts as inactive or inconclusive.

The target of test [1] is Glutathione peroxidase 1 (Homo sapiens) (UniProt P07203). The experiment in a line: Primary qHTS Assay for Inhibitors of Recombinant Selenoprotein Glutathione Peroxidase 1 (GPX1) (AID 1845191). Also: nearly all actives have a fitted effect of over 65% in size. In a few lines:
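Recombinant GPX1 (10 nM final) was preincubated with compound for 30 min at room temperature, then reacted with 1 mM GSH, 0.5 mM CHP, 0.5 mM NADPH and 100 nM glutathione reductase; NADPH fluorescence (340/450 nm) was read at 0 and 15 min.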

The target in test [2] is Phospholipid hydroperoxide glutathione peroxidase GPX4 (Homo sapiens) (UniProt P36969). The experiment in a line: Primary qHTS Assay for Inhibitors of Recombinant Selenoprotein Glutathione Peroxidase 4 (GPX4) (AID 1845192). Also: series mostly up to about 50 µM; nearly all actives have a fitted effect of over 65% in size. The gist of the method:
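GR-coupled readout: 100 nM GR, 1 mM GSH, 0.5 mM NADPH; NADPH fluorescence (ex 340/em 450 nm) read at t=0 and after 15 min RT. GPX4 200 nM, preincubated 30 min with compound; substrate 0.5 mM CHP.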
On the technique in general: Quantitative high-throughput screening tests each substance at several concentrations.

Test [3] has as its target Luciferin 4-monooxygenase (Photinus pyralis) (UniProt P08659). The experiment in a line: Primary firefly luciferase (FLuc) qHTS assay for identification of artifact compounds. (AID 1845220). Also: nearly all actives have a fitted effect of over 60% in size. In a few lines:
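Reaction readout was CCD-imaged luminescence, taken 5 min after adding 10 nM purified firefly enzyme to compound-treated wells holding 10 uM luciferin and ATP in pH 7.6 buffer.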

The nature of test [4]: Primary fluorescence-based thiol-reactive (MSTI) qHTS assay for identification of artifact compounds. (AID 1845221).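 Also: series mostly up to about 54 µM; thiol-reactive compounds lower the probe fluorescence signal; nearly all actives have a fitted effect of over 65% in size.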 In a few lines: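 qHTS titration of compound; 4 uM MSTI, PBS pH 7.4, 2% DMSO; 1 h RT, dark; fluorescence 525/598 nm; normalized to Acetyl-MSTI and MSTI; 4-parameter Hill fit.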
The subject of test [5] is Nanoluciferase (engineered Oplophorus gracilirostris luciferase). The experiment in a line: Primary Nanoluciferase (NLuc) qHTS assay for identification of artifact compounds. (AID 1845222).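 Also: NLuc secreted into diluted conditioned medium of S16 cells; series mostly up to about 54 µM.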 In a few lines: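 Concentration-response data were obtained by luminescence after 5 min with Nano-Glo substrate at 1:100. The enzyme was diluted S16 NLuc-expressing cell medium, preincubated with compound for 15 min at RT. Curves were fitted with a 4-parameter Hill model.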

Test [6] can be described thus: Primary redox qHTS assay for identification of artifact compounds. (AID 1845223). The gist of the method: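 Amplex Red (25 uM) and HRP (250 mU/mL) in HBSS, with compounds for 15 min, then 250 uM DTT for 30 min, room temperature, dark. Fluorescence 525/598 nm read; normalized to DMSO and 10 uM DA3003; Hill fit.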
Test [7] in a line: Quantitative High-Throughput drug screen in 47 multiple myeloma cell lines against the NCATS MIPE library collection: FR4_PLB cell viability assay (AID 1918924; also: nearly all actives have a fitted effect of over 35% in size; also: potency is read from the fitted curve at half-maximal effect). In a few lines: (§1)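 Viability readout: CellTiter-Glo luminescence following 5 min room-temperature incubation with reagent. Prior exposure: 48 h, 37C, humidified 5% CO2, 500 cells per well.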
A short description of test [8]: Quantitative High-Throughput drug screen in 47 multiple myeloma cell lines against the NCATS MIPE library collection: EJM_DSMZ cell viability assay (AID 1918926; also: nearly all actives have a fitted effect of over 30% in size; also: potency is read from the fitted curve at half-maximal effect). In a few lines:
(§2)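 CellTiter-Glo ATP luminescence gave viability after 48 h compound treatment at 37C of 500 multiple myeloma cells per well. Normalisation used DMSO-only wells as 100% and media-only wells as 0% viability; primary qHTS of approved and investigational drugs.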

Test [9] is described as follows: Quantitative High-Throughput drug screen in 47 multiple myeloma cell lines against the NCATS MIPE library collection: AMO1_DSMZ cell viability assay (AID 1918927; also: nearly all actives have a fitted effect of over 30% in size; also: potency is read from the fitted curve at half-maximal effect). In a few lines: as §2
The nature of test [10]: Quantitative High-Throughput drug screen in 47 multiple myeloma cell lines against the NCATS MIPE library collection: ARP1_JJKsccF8 cell viability assay (AID 1918928; also: nearly all actives have a fitted effect of over 40% in size; also: potency is read from the fitted curve at half-maximal effect). In a few lines:
(§3)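 Here, 48 h treatment with MIPE 4.0 agents at 37 °C preceded an ATP luminescence read. Plating density was 500 cells per well.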

Test [11] is described as follows: Quantitative High-Throughput drug screen in 47 multiple myeloma cell lines against the NCATS MIPE library collection: ARD_JJKsccE7 cell viability assay (AID 1918929; also: potency is read from the fitted curve at half-maximal effect). In a few lines: as §2
Test [12] is described as follows: Quantitative High-Throughput drug screen in 47 multiple myeloma cell lines against the NCATS MIPE library collection: Karpas620_DSMZ cell viability assay (AID 1918959). Also: nearly all actives have a fitted effect of over 30% in size. Also: potency is read from the fitted curve at half-maximal effect. The gist of the method:
as §1

The nature of test [13]: Quantitative High-Throughput drug screen in 47 multiple myeloma cell lines against the NCATS MIPE library collection: KMM1_JCRB cell viability assay (AID 1918960). Also: nearly all actives have a fitted effect of over 30% in size. Also: potency is read from the fitted curve at half-maximal effect. The gist of the method: as §3
Test [14] is described as follows: Quantitative High-Throughput drug screen in 47 multiple myeloma cell lines against the NCATS MIPE library collection: Delta47_JCRB cell viability assay (AID 1918925; also: nearly all actives have a fitted effect of over 45% in size; also: potency is read from the fitted curve at half-maximal effect). In a few lines: as §2

Chain of Glutathione peroxidase 1 (Homo sapiens) (P07203 whole entry, looked up): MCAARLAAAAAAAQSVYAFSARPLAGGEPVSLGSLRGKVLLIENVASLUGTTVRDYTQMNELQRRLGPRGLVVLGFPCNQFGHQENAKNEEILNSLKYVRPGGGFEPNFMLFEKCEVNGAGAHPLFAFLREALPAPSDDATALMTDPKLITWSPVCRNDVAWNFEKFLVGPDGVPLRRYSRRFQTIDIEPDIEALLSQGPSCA
Chain of Phospholipid hydroperoxide glutathione peroxidase GPX4 (Homo sapiens) (P36969 whole entry, looked up): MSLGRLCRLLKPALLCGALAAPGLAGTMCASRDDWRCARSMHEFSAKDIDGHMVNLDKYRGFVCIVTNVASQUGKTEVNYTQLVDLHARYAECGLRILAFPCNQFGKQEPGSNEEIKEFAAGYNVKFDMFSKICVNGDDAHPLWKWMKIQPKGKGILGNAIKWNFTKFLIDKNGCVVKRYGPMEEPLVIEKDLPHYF

For the compound `Cc1ncc(-c2ccnc(Nc3ccc(S(C)(=O)=O)cc3)n2)n1C(C)C`, the Potency entry in [1], in test [2], in [3], in [4] and in test [6] was “inactive” each time. For the same compound, the result in [5] was inactive. Also, the Potency was 2.64 µM (active) in test [7]; 2.96 µM (active) in test [8]; 2.09 µM (active) in test [9]; 2.96 µM (active) in test [10]; 2.96 µM (active) in [11]; 3.72 µM (active) in [12]. In test [13], the Potency is 1.48 µM (active).

Turning to `CCOc1cc2c(c(F)c1OCC)C(=N)N(CC(=O)c1cc(N3CCOCC3)c(OC)c(C(C)(C)C)c1)C2`, the Potency entry in test [1], in test [2], in test [3] and in [6] was “inactive” throughout. Besides, in test [5], the result was inactive. Moreover, the figures for the Potency in test [7], in test [8] and in [10] were 23.5 µM (active), 20.9 µM (active) and 18.7 µM (active), respectively.

Regarding `COc1cc(CCc2cc(NC(=O)c3ccc(N4C[C@@H](C)N[C@@H](C)C4)cc3)n[nH]2)cc(OC)c1`, the Potency result in [1], in test [2], in test [3], in [4] and in test [6] was “inactive” throughout. Besides, the Potency in [7] is 18.7 µM (active); in test [14], 14.8 µM (active); in [8] it was 18.7 µM (active); in [9], 18.7 µM (active); in test [10] it was 18.7 µM (active); in test [11], 16.6 µM (active). In addition, in test [12], the Potency is 20.9 µM (active).

As to `CC(C)C[C@H](NC(=O)CNC(=O)c1cc(Cl)ccc1Cl)B1OC(=O)CC(CC(=O)O)(C(=O)O)O1` (some centres not stated), the Potency entry in [1] and in [2] was “inactive” each time. The Potency was 0.0418 µM (active) in test [7]; 0.0332 µM (active) in test [14]; 0.0833 µM (active) in [8]; 0.0235 µM (active) in [9]; 0.0332 µM (active) in [10]; 0.0526 µM (active) in test [11]. The Potency in test [12] was 0.0526 µM (active); in [13], 0.0418 µM (active).

On to `COc1cc(C)c(Sc2cnc(NC(=O)c3ccc(CNC(C)C(C)(C)C)cc3)s2)cc1C(=O)N1CCN(C(C)=O)CC1` (configuration not stated), for which the Potency entry in [1] and in [2] was “inactive” in each case. The Potency in [7] is 20.9 µM (active); in test [14] it was 2.09 µM (active); in test [8], 18.7 µM (active); in test [9], 5.26 µM (active); in test [10], 16.6 µM (active); in [11] it was 4.69 µM (active). Further, the Potency in test [12] is 8.33 µM (active); in test [13], 3.32 µM (active).

For the compound `NC(=O)Nc1cc(-c2ccc(CN3CCOCC3)cc2)sc1C(N)=O`, the Potency result in test [1] and in test [2] was “inactive” in each case. In addition, the Potency in test [7] was 18.7 µM (active); in test [14], 2.09 µM (active); in [8], 20.9 µM (active); in [9], 2.96 µM (active); in [10], 18.7 µM (active); in test [11], 0.935 µM (active). The values for the Potency in test [12] and in test [13] were 6.62 µM (active) and 4.18 µM (active), respectively.

For `Nc1nc2c(c(=O)[nH]1)N(C=O)[C@H](CNc1ccc(C(=O)N[C@@H](CCC(=O)O)C(=O)O)cc1)CN2`, the Potency entry in test [1], in [2], in [7], in test [14], in test [8] and in [9] was “inactive” in each case. Also, the Potency result in test [10], in test [12] and in [13] was “inactive” each time.
